# Data as given in PubChem BioAssay (NCATS).
# “And” between values parts separate entries of the source, which are not always exact repeats. Equal values may be shown once. Records with an inconclusive call do not appear. Where a call stands in place of a potency, no number is given. The source made the active and inactive calls. The call rests on the fitted dose curve; in most records, active means well fitted inhibition curve with a large enough effect; inconclusive means small, poorly fitted or top-dose-only effect; inactive means no such curve, though single readings can be large or run the other way.
# Target: Cytochrome P450 2C19 (Homo sapiens) (UniProt P33261)
# Experiment: qHTS Assay for Inhibitors and Substrates of Cytochrome P450 2C19 (AID 899); further: nearly all actives have a fitted effect of over 60% in size
# Conditions: recombinant CYP2C19, luciferin-H EGE luminescence; series mostly up to 11.4 µM
# Protocol: NIH Molecular Libraries Screening Centers Network [MLSCN]
# NIH Chemical Genomics Center [NCGC]
# The P450 gene superfamily is involved in the metabolism and clearance of xenobiotics. This assay used human CYP2C19 to measure the hydroxylation of ethylene glycol ester of 6' deoxyluciferin (Luciferin-H EGE; […]) to luciferin. The luciferin is then measured by luminescence after the addition of a luciferase detection reagent. Luciferin-H EGE concentration in the assay was equal to its KM for CYP2C19. Inhibitors and some substrates limit the production of luciferin, and decrease measured luminescence.
# NCGC Assay Protocol Summary:
# Two uL of enzyme and substrate mix (final concentrations: 5nM CYP2C19, 10uM Luciferin-H EGE, 50mM KPO4) were dispensed into a white, solid bottom 1536-well microtiter plate. 23nL of compound was transferred by a pin tool. The plate was incubated at 37C for 10 min. Two uL of an NADPH regeneration solution (Promega supplied reagent) was dispensed and the reaction was allowed to continue for 60 min at 37C. Then the reaction was stopped by reconstituted luciferin detection buffer. After another 20 min of incubation the plate was read on the ViewLux (Perkin Elmer) at 60 sec exposure and 2x2 binning. This protocol was carried out with Promega-Glo reagents and further information can be found at http://www.promega.com/tbs/tb325/tb325.pdf. Data were normalized to the to AC100 inhibition (57uM ketoconazole).
# Keywords: P450, CYP2C19, Luciferase, MLSMR, MLSCN, NIH Roadmap, qHTS, NCGC
# Potency means the concentration at half of the fitted maximal effect.
# Cytochrome P450 2C19 (Homo sapiens), sequence (P33261 whole entry, looked up): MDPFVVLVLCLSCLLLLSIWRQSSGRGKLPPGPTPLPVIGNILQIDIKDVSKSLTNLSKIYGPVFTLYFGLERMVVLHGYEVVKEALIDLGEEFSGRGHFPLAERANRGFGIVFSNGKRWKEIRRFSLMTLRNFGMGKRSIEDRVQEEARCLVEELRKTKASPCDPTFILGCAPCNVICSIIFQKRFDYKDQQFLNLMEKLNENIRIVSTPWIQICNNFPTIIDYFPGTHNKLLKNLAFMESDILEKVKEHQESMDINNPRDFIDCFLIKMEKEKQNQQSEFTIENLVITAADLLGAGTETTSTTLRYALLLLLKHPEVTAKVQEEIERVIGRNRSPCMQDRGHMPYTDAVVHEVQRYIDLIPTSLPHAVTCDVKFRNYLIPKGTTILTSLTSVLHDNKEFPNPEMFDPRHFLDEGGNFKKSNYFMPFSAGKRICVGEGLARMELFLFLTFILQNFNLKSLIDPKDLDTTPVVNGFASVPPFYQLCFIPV
row,Compound,Potency
1,CCOC(=O)OCC1OC(c2cc(C)cc(C)c2)C=CC1OC(=O)OCC (stereo not given),inactive
2,CC1CCC2C(=O)OC(CO)CN2C1c1ccc(Br)cc1 (stereo not given),0.158 µM (active)
3,O=C(/C=N/O)NCCCCNC(=O)/C=N/O,inactive
4,COC(=O)C/C=C/C(C)C(OCc1cccc(-c2ccccc2)c1)C1CCCCC1 (stereo not given),inactive
5,COC(=O)NC(c1ccco1)[C@]1(C(C)=O)CCCC1=O (stereo not given in full),inactive
6,COC(=O)NC(/C(C(=O)OC)=C(\C)NCc1ccccc1)c1ccc2ccccc2c1 (stereo not given),0.0631 µM (active)
7,COc1ccc(/C=C/C2=CC3(C)CC2(C)C(c2ccc(OC)cc2)CC3=O)cc1 (stereo not given),inactive
8,CC(=O)OC[C@H]1O[C@@H](O/N=C2/[C@H]3O[C@@H]3[C@@H](O)[C@H]3[C@H]2CCn2c(=O)n(-c4ccccc4)c(=O)n23)[C@H](OC(C)=O)[C@@H](OC(C)=O)[C@@H]1OC(C)=O,inactive
9,COC(=O)/C=C/C1c2ccccc2C(OC)C1C (stereo not given),inactive
10,COC(=O)NC(c1ccccc1)[C@]1(C(C)=O)CCCC1=O (stereo not given in full),inactive
11,COc1ccc(/C=C/C(=O)c2ccccc2O)cc1,1.26 µM (active)
12,CC(=O)OC[C@@H]1O[C@H](C/C=N\OCC[C@H]2C=C[C@H](OC(C)=O)[C@@H](COC(C)=O)O2)C=C[C@@H]1OC(C)=O,inactive
13,CC1CCC(C(=O)O)NC1c1ccc(-c2ccco2)cc1 (stereo not given),inactive
14,CO[C@@H]1COC(=O)C/C=C\[C@H](C)COC(=O)[C@H](Cc2ccccc2)NC(=O)C/C=C\[C@H]1C,2.51 µM (active)
15,C/C(CCC(=O)OC[C@@H]1O[C@H](C#Cc2ccccc2)C=C[C@@H]1Oc1ccc(C)cc1)=N/O[C@@H](C)CN1CCCc2nc(C)c(C)cc21,3.16 µM (active)
16,COc1ccc(OCC2CN3C(CCC(C)C3c3ccc(Br)cc3)C(=O)O2)cc1 (stereo not given),inactive
17,C=CCOC(=O)/C=C/NC(=O)/C=C/C=C/CCCCCCCC(C)O (stereo not given),inactive
18,CO/N=C(/C)CCC(=O)OC[C@@H]1O[C@H](C#Cc2ccccc2)C=C[C@@H]1Oc1ccc(C)cc1,3.98 µM (active)
19,CCOC(=O)OCC1OC(c2ccccc2)C=CC1Oc1ccc(F)cc1C (stereo not given),2 µM (active)
20,CC1CCC2C(=O)N3C(CCC(C)[C@H]3c3ccccc3Br)C(=O)N2C1c1ccccc1Br (stereo not given in full),inactive

row,Compound,Potency
1,COC(=O)C1=C(C)N(Cc2ccccc2)c2c(C(=O)OC)c(C(=O)OC)c(C(=O)OC)c(=O)n2C1c1ccccc1 (stereo not given),inactive
2,CC1CCC2C(=O)N3C(CCC(C)[C@@H]3c3ccc(-c4ccco4)cc3)C(=O)N2C1c1cccc(N2CCCC2=O)c1 (stereo not given in full),inactive
3,CCOC(c1cc(OC)cc([N+](=O)[O-])c1OC)C(C)C(OC)[C@@H](C)/C=C/CC(=O)OC (stereo not given in full),1 µM (active)
4,CC(C)CCN1CCc2nc(-c3ccccc3)c3c(c2C1)COC(C)C3 (stereo not given),inactive
5,COC(=O)C1=C(C)N(Cc2ccccc2)C2=C3C(=O)N(C)C(=O)C3[C@@](O)(C(=O)OC)C(=O)N2C1c1ccccc1 (stereo not given in full),inactive
6,C=COCC1CN2C(CCC(C)C2c2ccc(Br)cc2)C(=O)O1 (stereo not given),316 nM (active) and 79.4 nM (active)
7,C=CCOC(=O)C(C(C)=O)C(NC(=O)OC)c1ccc2ccccc2c1 (stereo not given),0.126 µM (active)
8,CC12C=C(/C=C/c3ccc(F)cc3)C(C)(C1)C(c1ccc(F)cc1)CC2=O (stereo not given),2.51 µM (active)
9,CCCNC(=O)OC[C@@H]1O[C@H](CCO/N=C2\c3cc(OC)ccc3O[C@H](c3cccc(OC)c3)[C@H]2O)C=C[C@@H]1Oc1ccc(OC)cc1,1.58 µM (active)
10,COC(=O)NC(c1cccc(C)c1)[C@@]1(C(=O)OC)CCCC1=O (stereo not given in full),inactive
11,CCC(=O)CC(NC(=O)OC)c1ccccc1 (stereo not given),inactive
12,COC(=O)C1C(C)OC(=O)NC1c1ccccc1 (stereo not given),inactive
13,CC1CCC(C(=O)O)NC1c1cccc(N2CCCC2=O)c1 (stereo not given),inactive
14,CCCCC#CC1C=CC(Oc2cc(OC)c(OC)c(OC)c2)C(COC(=O)OCC)O1 (stereo not given),inactive
15,CC(=O)OCC1OC(C#Cc2ccc(F)cc2F)C=CC1OC(C)=O (stereo not given),2.51 µM (active)
16,CC(=O)OCC1OC(C#Cc2ccc(Br)cc2)C=CC1OC(C)=O (stereo not given),inactive
17,CC12C=C(/C=C/c3ccc(C(F)(F)F)cc3)C(C)(C1)C(c1ccc(C(F)(F)F)cc1)CC2=O (stereo not given),inactive
18,CCC12C=C(/C=C/c3ccccc3)C(CC)(C1)C(c1ccccc1)CC2=O (stereo not given),5.01 µM (active)
19,CCOC(=O)[C@]1(C(NC(=O)OC)c2cccc(C)c2)CCCC1=O (stereo not given in full),inactive
20,COC(=O)C1=C(C)N(Cc2ccccc2)C2=C(C(C)=O)C(c3ccccc3)[C@@](O)(C(=O)OC)C(=O)N2C1c1ccccc1 (stereo not given in full),inactive
